# Experimental data: PubChem BioAssay (NCI)
# Values joined by “and” are separate entries in the source; they are usually repeats but may differ in a detail not shown here. Equal values may be shown once. The panel holds about 79,000 compounds, 15% with a hit somewhere; the sample as a whole holds those more often. The source holds several records for some structures; these can differ, active in one and inactive in another. Active and inactive are the calls of the source. Cut-off read from the data, not from the text of the source: active = growth inhibition above about 70%; inactive = the rest.
# Legend:
# [1] = NCI Yeast Anticancer Drug Screen. Data for the rad50 strain (AID 155);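 note: 0% = growth of vehicle-only cultures of the same strain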; conditions: S. cerevisiae rad50 strain growth inhibition, stronger effect = higher value
# How it was run: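 Relative growth inhibition (compound vs vehicle) was measured in yeast with a defined repair-gene alteration.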
# [2] = NCI Yeast Anticancer Drug Screen. Data for the mec2-1 strain (AID 157); conditions: S. cerevisiae mec2-1 strain, stronger effect = higher value
# How it was run: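 Readout is yeast growth inhibition, normalised to vehicle-treated controls, in the mec2-1 strain exposed to compound.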
# [3] = NCI Yeast Anticancer Drug Screen. Data for the sgs1 mgt1 strain (AID 161);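 note: 0% = growth of cultures given vehicle only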; conditions: S. cerevisiae sgs1 mgt1 strain, stronger effect = higher value
# How it was run: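 This yeast growth screen uses a strain with defined DNA-repair lesions; compound-treated growth is compared with vehicle-treated growth.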
# [4] = NCI Yeast Anticancer Drug Screen. Data for the cln2 rad14 strain (AID 165);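 note: 0% = growth equal to vehicle treated cultures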; conditions: S. cerevisiae cln2 rad14 strain, stronger effect = higher value
# How it was run: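 Relative to vehicle controls, growth inhibition of compound-treated cln2 rad14 yeast was recorded.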
# [5] = NCI Yeast Anticancer Drug Screen. Data for the bub3 strain (AID 167); conditions: S. cerevisiae bub3 mutant strain, stronger effect = higher value
# How it was run: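 Screening used yeast with an engineered genetic alteration affecting cell cycle control. Compound-exposed cultures were compared with vehicle cultures, and reduced growth was taken as inhibition.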
# [6] = NCI Yeast Anticancer Drug Screen. Data for the mlh1 rad18 strain (AID 175); conditions: S. cerevisiae mlh1 rad18 strain growth inhibition, stronger effect = higher value
# How it was run: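 Test agents were incubated with a yeast strain of defined genotype (DNA damage repair defect). Inhibition of growth was derived by comparison with vehicle-exposed cultures.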
# [7] = NCI Yeast Anticancer Drug Screen. Data for the wt1 strain (AID 149);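 note: 0% = growth of vehicle-treated wt1 cultures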; conditions: S. cerevisiae wt1 strain (SPY 50644) growth inhibition, stronger effect = higher value
# How it was run: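 Using yeast strain wt1, compound-induced growth inhibition was determined against vehicle-treated cultures.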
# [8] = NCI Yeast Anticancer Drug Screen. Data for the rad14 strain (AID 159);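 note: 0% = growth of vehicle-treated control cultures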; conditions: S. cerevisiae rad14 strain growth inhibition, stronger effect = higher value
# How it was run: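 Screen for anticancer potential: a yeast strain altered in DNA damage repair is grown with compound, and reduced growth is quantified against vehicle controls.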
# [9] = NCI Yeast Anticancer Drug Screen. Data for the CLN2oe strain (AID 163);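 note: 0% = growth of vehicle-only control cultures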; conditions: S. cerevisiae CLN2oe strain, stronger effect = higher value
# How it was run: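 Values reflect how much compound exposure reduced yeast growth, referenced to vehicle-exposed cells. Assay organism is a strain with a defined genetic change affecting cell-cycle control.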
# [10] = NCI Yeast Anticancer Drug Screen. Data for the wt2 strain (AID 169);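 note: 0% = growth of vehicle-treated yeast cultures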; conditions: S. cerevisiae wt2 strain growth inhibition, stronger effect = higher value
# How it was run: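 Values express reduction in yeast growth under compound treatment, referenced to vehicle-treated cells.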
# [11] = NCI Yeast Anticancer Drug Screen. Data for the sgs1 strain (AID 173);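 note: 0% = growth of vehicle-only control cultures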; conditions: S. cerevisiae sgs1 mutant, stronger effect = higher value
# How it was run: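 Treat defined-mutant yeast with compound; measure growth; calculate inhibition relative to vehicle-treated cells.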
# [12] = NCI Yeast Anticancer Drug Screen. Data for the rad18 strain (AID 177); conditions: S. cerevisiae rad18 mutant growth inhibition, stronger effect = higher value
# How it was run: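 A genetically defined yeast mutant impaired in DNA damage repair was treated with test compounds, then its growth was measured against cultures receiving vehicle alone.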
# [13] = NCI Yeast Anticancer Drug Screen. Data for the rad50EPP+ strain (AID 151);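 note: 0% = growth of vehicle-treated control cultures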; conditions: S. cerevisiae rad50 mutant strain, stronger effect = higher value
# How it was run: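 Exposing the rad50EPP+ strain to each compound, growth was compared with vehicle-only cultures to give inhibition.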
# [14] = NCI Yeast Anticancer Drug Screen. Data for the mgt1 strain (AID 153); conditions: S. cerevisiae mgt1 mutant growth inhibition, stronger effect = higher value
# How it was run: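 Genetically defined yeast (mgt1) treated with compound; inhibition of growth expressed against vehicle-treated controls.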
# [15] = NCI Yeast Anticancer Drug Screen. Data for the mlh1 strain (AID 171);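 note: 0% = growth of vehicle-treated control cultures of the same strain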; conditions: S. cerevisiae mlh1 strain growth inhibition, stronger effect = higher value
# How it was run: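 Steps: expose the defined-mutant yeast strain to compound; expose a parallel culture to vehicle; measure growth; express compound effect as inhibition relative to the vehicle culture.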
# [16] = at 5.0 µM (retest, dose inferred, filed as 0.5)
# [17] = at 50.0 µM (retest, dose inferred, filed as 5.0)
structure (smiles),measurement,setting,value
COc1cccc2c1C(=O)c1c(O)c3c(c(O)c1C2=O)CC(O)(C(=O)CO)CC3OC1CC(N)C(O)C(C)O1 (stereo not given),growth inhibition,[1]; [16],13% (inactive) and 24% (inactive) and 34% (inactive)
same,growth inhibition,[1]; [17],13% (inactive) and 18% (inactive) and 91% (active)
same,growth inhibition,[2]; [16],7% (inactive) and 6% (inactive) and 14% (inactive)
same,growth inhibition,[2]; [17],8% (inactive) and 10% (inactive) and 58% (inactive)
same,growth inhibition,[3]; [16],7% (inactive) and 16% (inactive) and 25% (inactive)
same,growth inhibition,[3]; [17],0% (inactive) and 4% (inactive) and 71% (active)
same,growth inhibition,[4]; [16],2% (inactive) and 8% (inactive) and 23% (inactive)
same,growth inhibition,[4]; [17],1% (inactive) and 4% (inactive) and 53% (inactive)
same,growth inhibition,[5]; [16],10% (inactive) and 15% (inactive) and 18% (inactive)
same,growth inhibition,[5]; [17],13% (inactive) and 16% (inactive) and 76% (active)
same,growth inhibition,[6]; [16],-5% (inactive) and 20% (inactive) and 42% (inactive)
same,growth inhibition,[6]; [17],-1% (inactive) and 3% (inactive) and 94% (active)
CNc1ccc2[nH]c3ccccc3c2c1,growth inhibition,[7]; at 1.2 µM,0% (inactive)
same,growth inhibition,[7]; at 3.7 µM,0% (inactive)
same,growth inhibition,[7]; at 11.0 µM,1% (inactive)
same,growth inhibition,[7]; at 33.0 µM,-4% (inactive)
same,growth inhibition,[7]; at 100.0 µM,28% (inactive)
same,growth inhibition,[1]; at 1.2 µM,-1% (inactive)
same,growth inhibition,[1]; at 3.7 µM,-2% (inactive)
same,growth inhibition,[1]; [16],7% (inactive)
same,growth inhibition,[1]; at 11.0 µM,-2% (inactive)
same,growth inhibition,[1]; at 33.0 µM,1% (inactive)
same,growth inhibition,[1]; [17],25% (inactive)
same,growth inhibition,[1]; at 50.0 µM,90% (active)
same,growth inhibition,[1]; at 100.0 µM,58% (inactive)
same,growth inhibition,[2]; at 1.2 µM,-1% (inactive)
same,growth inhibition,[2]; at 3.7 µM,1% (inactive)
same,growth inhibition,[2]; [16],-1% (inactive)
same,growth inhibition,[2]; at 11.0 µM,0% (inactive)
same,growth inhibition,[2]; at 33.0 µM,1% (inactive)
same,growth inhibition,[2]; [17],-5% (inactive)
same,growth inhibition,[2]; at 50.0 µM,62.9% (inactive)
same,growth inhibition,[2]; at 100.0 µM,59% (inactive)
same,growth inhibition,[8]; at 1.2 µM,-3% (inactive)
same,growth inhibition,[8]; at 3.7 µM,-5% (inactive)
same,growth inhibition,[8]; at 11.0 µM,-3% (inactive)
same,growth inhibition,[8]; at 33.0 µM,4% (inactive)
same,growth inhibition,[8]; at 100.0 µM,80% (active)
same,growth inhibition,[3]; [16],-11% (inactive)
same,growth inhibition,[3]; [17],13% (inactive)
same,growth inhibition,[3]; at 50.0 µM,80.9% (active)
same,growth inhibition,[9]; at 1.2 µM,-6% (inactive)
same,growth inhibition,[9]; at 3.7 µM,-7% (inactive)
same,growth inhibition,[9]; at 11.0 µM,0% (inactive)
same,growth inhibition,[9]; at 33.0 µM,-5% (inactive)
same,growth inhibition,[9]; at 100.0 µM,52% (inactive)
same,growth inhibition,[4]; [16],-14% (inactive)
same,growth inhibition,[4]; [17],20% (inactive)
same,growth inhibition,[4]; at 50.0 µM,15.2% (inactive)
same,growth inhibition,[5]; at 1.2 µM,-4% (inactive)
same,growth inhibition,[5]; at 3.7 µM,-7% (inactive)
same,growth inhibition,[5]; [16],-11% (inactive)
same,growth inhibition,[5]; at 11.0 µM,-8% (inactive)
same,growth inhibition,[5]; at 33.0 µM,-10% (inactive)
same,growth inhibition,[5]; [17],-4% (inactive)
same,growth inhibition,[5]; at 50.0 µM,66.6% (inactive)
same,growth inhibition,[5]; at 100.0 µM,54% (inactive)
same,growth inhibition,[10]; at 1.2 µM,-1% (inactive)
same,growth inhibition,[10]; at 3.7 µM,-1% (inactive)
same,growth inhibition,[10]; at 11.0 µM,3% (inactive)
same,growth inhibition,[10]; at 33.0 µM,5% (inactive)
same,growth inhibition,[10]; at 100.0 µM,59% (inactive)
same,growth inhibition,[11]; at 1.2 µM,0% (inactive)
same,growth inhibition,[11]; at 3.7 µM,4% (inactive)
same,growth inhibition,[11]; at 11.0 µM,3% (inactive)
same,growth inhibition,[11]; at 33.0 µM,11% (inactive)
same,growth inhibition,[11]; at 100.0 µM,83% (active)
same,growth inhibition,[6]; [16],-20% (inactive)
same,growth inhibition,[6]; [17],77% (active)
same,growth inhibition,[6]; at 50.0 µM,82.7% (active)
same,growth inhibition,[12]; at 1.2 µM,2% (inactive)
same,growth inhibition,[12]; at 3.7 µM,0% (inactive)
same,growth inhibition,[12]; at 11.0 µM,-11% (inactive)
same,growth inhibition,[12]; at 33.0 µM,18% (inactive)
same,growth inhibition,[12]; at 100.0 µM,85% (active)
O=C1c2ccccc2C(=O)C1C(c1ccc(F)cc1)C1C(=O)c2ccccc2C1=O,growth inhibition,[13]; at 1.2 µM,-8% (inactive)
same,growth inhibition,[13]; at 3.7 µM,8% (inactive)
same,growth inhibition,[13]; at 11.0 µM,21% (inactive)
same,growth inhibition,[13]; at 33.0 µM,61% (inactive)
same,growth inhibition,[13]; at 100.0 µM,75% (active)
same,growth inhibition,[14]; at 1.2 µM,0% (inactive)
same,growth inhibition,[14]; at 3.7 µM,-11% (inactive)
same,growth inhibition,[14]; at 11.0 µM,-17% (inactive)
same,growth inhibition,[14]; at 33.0 µM,5% (inactive)
same,growth inhibition,[14]; at 100.0 µM,76% (active)
same,growth inhibition,[1]; at 1.2 µM,13% (inactive)
same,growth inhibition,[1]; at 3.7 µM,5% (inactive)
same,growth inhibition,[1]; [16],21% (inactive)
same,growth inhibition,[1]; at 11.0 µM,7% (inactive)
same,growth inhibition,[1]; at 33.0 µM,28% (inactive)
same,growth inhibition,[1]; [17],46% (inactive)
same,growth inhibition,[1]; at 50.0 µM,77.5% (active)
same,growth inhibition,[1]; at 100.0 µM,88% (active)
same,growth inhibition,[2]; at 1.2 µM,-13% (inactive)
same,growth inhibition,[2]; at 3.7 µM,-6% (inactive)
same,growth inhibition,[2]; [16],-14% (inactive)
same,growth inhibition,[2]; at 11.0 µM,-14% (inactive)
same,growth inhibition,[2]; at 33.0 µM,6% (inactive)
same,growth inhibition,[2]; [17],81% (active)
same,growth inhibition,[2]; at 50.0 µM,75% (active)
same,growth inhibition,[2]; at 100.0 µM,83% (active)
same,growth inhibition,[3]; [16],2% (inactive)
same,growth inhibition,[3]; [17],41% (inactive)
same,growth inhibition,[3]; at 50.0 µM,56.2% (inactive)
same,growth inhibition,[9]; at 1.2 µM,6% (inactive)
same,growth inhibition,[9]; at 3.7 µM,0% (inactive)
same,growth inhibition,[9]; at 11.0 µM,-1% (inactive)
same,growth inhibition,[9]; at 33.0 µM,34% (inactive)
same,growth inhibition,[9]; at 100.0 µM,86% (active)
same,growth inhibition,[4]; [16],27% (inactive)
same,growth inhibition,[4]; [17],89% (active)
same,growth inhibition,[4]; at 50.0 µM,85.8% (active)
same,growth inhibition,[5]; at 1.2 µM,-18% (inactive)
same,growth inhibition,[5]; at 3.7 µM,-33% (inactive)
same,growth inhibition,[5]; [16],17% (inactive)
same,growth inhibition,[5]; at 11.0 µM,-34% (inactive)
same,growth inhibition,[5]; at 33.0 µM,-17% (inactive)
same,growth inhibition,[5]; [17],87% (active)
same,growth inhibition,[5]; at 50.0 µM,79% (active)
same,growth inhibition,[5]; at 100.0 µM,83% (active)
same,growth inhibition,[10]; at 1.2 µM,1% (inactive)
same,growth inhibition,[10]; at 3.7 µM,2% (inactive)
same,growth inhibition,[10]; at 11.0 µM,1% (inactive)
same,growth inhibition,[10]; at 33.0 µM,22% (inactive)
same,growth inhibition,[10]; at 100.0 µM,81% (active)
same,growth inhibition,[15]; at 1.2 µM,-17% (inactive)
same,growth inhibition,[15]; at 3.7 µM,-15% (inactive)
same,growth inhibition,[15]; at 11.0 µM,-16% (inactive)
same,growth inhibition,[15]; at 33.0 µM,5% (inactive)
same,growth inhibition,[15]; at 100.0 µM,82% (active)
same,growth inhibition,[11]; at 1.2 µM,11% (inactive)
same,growth inhibition,[11]; at 3.7 µM,25% (inactive)
same,growth inhibition,[11]; at 11.0 µM,41% (inactive)
same,growth inhibition,[11]; at 33.0 µM,54% (inactive)
same,growth inhibition,[11]; at 100.0 µM,89% (active)
same,growth inhibition,[12]; at 1.2 µM,-2% (inactive)
same,growth inhibition,[12]; at 3.7 µM,-7% (inactive)
same,growth inhibition,[12]; at 11.0 µM,1% (inactive)
same,growth inhibition,[12]; at 33.0 µM,26% (inactive)
same,growth inhibition,[12]; at 100.0 µM,88% (active)
